Holding throughout (assay): DAPPL (digital affinity profiling via proximity ligation, sequencing); 10 mM Tris-HCl pH 7.5, 50 mM NaCl, 1 mM DTT, 4% glycerol, room temperature, 30 min; GST-TFs on glutathione beads, 16-mer random dsDNA library, 0.1% formaldehyde crosslink after washing; high values mean tight binding
One assay addresses T1, FLI1 (Homo sapiens, UniProt Q01543 1-452).
T1 sequence: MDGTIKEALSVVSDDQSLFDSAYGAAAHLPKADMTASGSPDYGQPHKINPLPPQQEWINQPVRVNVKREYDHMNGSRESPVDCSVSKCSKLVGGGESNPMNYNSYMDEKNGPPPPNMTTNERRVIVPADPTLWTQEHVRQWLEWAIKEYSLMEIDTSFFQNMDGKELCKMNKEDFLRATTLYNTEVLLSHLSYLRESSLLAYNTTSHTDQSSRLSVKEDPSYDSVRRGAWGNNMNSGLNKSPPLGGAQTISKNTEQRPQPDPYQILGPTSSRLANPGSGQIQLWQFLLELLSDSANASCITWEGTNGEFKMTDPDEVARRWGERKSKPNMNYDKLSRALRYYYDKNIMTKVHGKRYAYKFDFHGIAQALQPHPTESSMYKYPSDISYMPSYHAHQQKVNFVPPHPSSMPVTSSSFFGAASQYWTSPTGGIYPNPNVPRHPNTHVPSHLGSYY
As to conditions: protein: recombinant; tags: N-terminal GST; dsDNA, one strand shown. In short, it runs like this: (§1)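 Beads coated with glutathione captured GST-fused human transcription factors that had been expressed in yeast, and the factors were then given DNA barcodes and pooled with a tag-only sample. The pools were incubated with 200 nmole of a random double-stranded 16-mer DNA library in Tris/NaCl/DTT/glycerol buffer for 30 min at room temperature, washed, crosslinked with 0.1% formaldehyde and proximity-ligated with BsaI/T4 ligase at 37 °C for 1 h. PCR amplification and Illumina NextSeq500 sequencing came last. Binding signal is each hexamer's read frequency for a factor divided by its frequency for the tag-only sample.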

The next assay has as its target T2, ELK1 (Homo sapiens, UniProt P19419 1-428).
T2 sequence: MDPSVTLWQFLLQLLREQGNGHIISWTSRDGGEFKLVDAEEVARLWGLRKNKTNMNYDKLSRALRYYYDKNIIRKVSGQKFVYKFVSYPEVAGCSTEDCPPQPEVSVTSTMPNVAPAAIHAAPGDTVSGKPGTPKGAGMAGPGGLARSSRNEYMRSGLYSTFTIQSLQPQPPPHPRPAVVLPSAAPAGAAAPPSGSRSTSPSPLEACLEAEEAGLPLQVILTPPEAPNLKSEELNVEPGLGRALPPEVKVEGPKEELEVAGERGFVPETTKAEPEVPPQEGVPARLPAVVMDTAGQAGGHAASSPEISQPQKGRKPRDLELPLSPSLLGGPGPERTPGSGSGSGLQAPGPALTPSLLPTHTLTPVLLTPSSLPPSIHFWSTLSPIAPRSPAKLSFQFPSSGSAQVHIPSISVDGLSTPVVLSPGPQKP
The settings on record: protein: recombinant; tags: N-terminal GST; dsDNA, one strand shown. In short, it runs like this:
as §1

The target of a further assay is T3, GABPA (Homo sapiens, UniProt Q06546 1-454).
T3 sequence: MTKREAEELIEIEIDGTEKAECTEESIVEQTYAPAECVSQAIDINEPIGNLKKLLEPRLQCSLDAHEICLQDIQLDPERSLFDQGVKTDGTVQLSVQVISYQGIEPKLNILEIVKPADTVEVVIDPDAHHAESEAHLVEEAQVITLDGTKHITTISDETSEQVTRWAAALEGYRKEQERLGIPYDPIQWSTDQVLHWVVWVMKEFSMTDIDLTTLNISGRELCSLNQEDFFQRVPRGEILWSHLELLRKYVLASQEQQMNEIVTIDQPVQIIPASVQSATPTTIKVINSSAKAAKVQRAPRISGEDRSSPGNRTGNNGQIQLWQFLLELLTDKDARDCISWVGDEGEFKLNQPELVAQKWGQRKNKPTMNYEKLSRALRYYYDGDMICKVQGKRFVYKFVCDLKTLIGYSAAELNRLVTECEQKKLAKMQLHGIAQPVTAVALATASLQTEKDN
The settings on record: protein: recombinant; tags: N-terminal GST; dsDNA, one strand shown. In short, it runs like this:
as §1

The next assay has as its target T4, ERG (Homo sapiens, UniProt P11308 1-479).
T4 sequence: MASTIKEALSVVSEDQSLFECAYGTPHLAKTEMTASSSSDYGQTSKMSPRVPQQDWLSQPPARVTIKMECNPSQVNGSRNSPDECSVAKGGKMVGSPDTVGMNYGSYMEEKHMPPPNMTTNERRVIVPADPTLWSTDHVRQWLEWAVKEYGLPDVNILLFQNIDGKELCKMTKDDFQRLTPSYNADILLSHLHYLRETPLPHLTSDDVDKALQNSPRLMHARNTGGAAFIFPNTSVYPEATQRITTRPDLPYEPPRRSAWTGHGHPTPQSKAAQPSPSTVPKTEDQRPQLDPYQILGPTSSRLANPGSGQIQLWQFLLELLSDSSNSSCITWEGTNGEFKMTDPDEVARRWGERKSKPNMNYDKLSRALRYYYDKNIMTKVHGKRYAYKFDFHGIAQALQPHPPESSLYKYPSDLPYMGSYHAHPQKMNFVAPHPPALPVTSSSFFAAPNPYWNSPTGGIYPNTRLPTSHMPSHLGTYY
The settings on record: protein: recombinant; tags: N-terminal GST; dsDNA, one strand shown. In short, it runs like this: as §1

In another assay the target is ELF1 (Homo sapiens, UniProt P32519 1-619). The settings on record: protein: recombinant; tags: N-terminal GST; dsDNA, one strand shown. In short, it runs like this: as §1
A further assay has as its target T5, EHF (Homo sapiens, UniProt Q9NZC4 1-300).
T5 sequence: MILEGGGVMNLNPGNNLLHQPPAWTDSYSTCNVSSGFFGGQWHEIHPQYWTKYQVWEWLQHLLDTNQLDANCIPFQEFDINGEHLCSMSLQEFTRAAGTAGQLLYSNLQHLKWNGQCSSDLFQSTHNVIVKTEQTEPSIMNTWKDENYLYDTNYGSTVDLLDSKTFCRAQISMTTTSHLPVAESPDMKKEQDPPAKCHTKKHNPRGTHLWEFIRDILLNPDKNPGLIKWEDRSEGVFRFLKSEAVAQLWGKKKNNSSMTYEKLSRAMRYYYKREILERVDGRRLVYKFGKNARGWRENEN
As to conditions: protein: recombinant; tags: N-terminal GST; dsDNA, one strand shown. Put shortly: as §1

For another assay, the target named is SPI1 (Homo sapiens, UniProt P17947 1-270). As to conditions: protein: recombinant; tags: N-terminal GST; dsDNA, one strand shown. Put shortly: as §1
The target in another assay is SPIB (Homo sapiens, UniProt Q01892 1-262). As to conditions: protein: recombinant; tags: N-terminal GST; dsDNA, one strand shown. In short, it runs like this:
as §1

Another assay concerns the target T6, ELK3 (Homo sapiens, UniProt P41970 1-407).
T6 sequence: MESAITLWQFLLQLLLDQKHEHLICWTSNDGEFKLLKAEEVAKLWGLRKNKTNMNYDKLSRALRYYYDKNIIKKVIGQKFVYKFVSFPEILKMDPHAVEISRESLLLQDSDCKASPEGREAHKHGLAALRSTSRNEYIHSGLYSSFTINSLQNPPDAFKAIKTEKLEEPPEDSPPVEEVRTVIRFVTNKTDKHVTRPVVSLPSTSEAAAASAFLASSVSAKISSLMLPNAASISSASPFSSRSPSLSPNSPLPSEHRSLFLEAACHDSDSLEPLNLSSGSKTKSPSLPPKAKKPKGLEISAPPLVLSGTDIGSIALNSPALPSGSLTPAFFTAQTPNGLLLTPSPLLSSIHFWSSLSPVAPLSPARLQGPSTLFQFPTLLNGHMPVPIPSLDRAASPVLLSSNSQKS
The settings on record: protein: recombinant; tags: N-terminal GST; dsDNA, one strand shown. Put shortly: as §1

Another assay addresses T7, FEV (Homo sapiens, UniProt Q99581 1-238).
T7 sequence: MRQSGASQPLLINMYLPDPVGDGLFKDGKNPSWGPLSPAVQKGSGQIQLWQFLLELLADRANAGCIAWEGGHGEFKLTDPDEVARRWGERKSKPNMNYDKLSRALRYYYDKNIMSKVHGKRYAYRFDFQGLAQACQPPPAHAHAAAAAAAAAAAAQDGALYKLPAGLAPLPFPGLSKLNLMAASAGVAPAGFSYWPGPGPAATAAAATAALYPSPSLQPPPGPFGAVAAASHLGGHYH
The settings on record: protein: recombinant; tags: N-terminal GST; dsDNA, one strand shown. Put shortly:
as §1

The target of another assay is ETV5 (Homo sapiens, UniProt P41161 1-510). As to conditions: protein: recombinant; tags: N-terminal GST; dsDNA, one strand shown. Put shortly:
as §1

The next assay addresses HSF1 (Homo sapiens, UniProt Q00613 1-529). The settings on record: protein: recombinant; tags: N-terminal GST; chain copies: 3; dsDNA, one strand shown. In short, it runs like this:
as §1

Another assay addresses ELF4 (Homo sapiens, UniProt Q99607 1-663). As to conditions: protein: recombinant; tags: N-terminal GST; dsDNA, one strand shown. Put shortly: as §1
A further assay addresses T8, ELK4 (Homo sapiens, UniProt P28324-2 1-405).
T8 sequence: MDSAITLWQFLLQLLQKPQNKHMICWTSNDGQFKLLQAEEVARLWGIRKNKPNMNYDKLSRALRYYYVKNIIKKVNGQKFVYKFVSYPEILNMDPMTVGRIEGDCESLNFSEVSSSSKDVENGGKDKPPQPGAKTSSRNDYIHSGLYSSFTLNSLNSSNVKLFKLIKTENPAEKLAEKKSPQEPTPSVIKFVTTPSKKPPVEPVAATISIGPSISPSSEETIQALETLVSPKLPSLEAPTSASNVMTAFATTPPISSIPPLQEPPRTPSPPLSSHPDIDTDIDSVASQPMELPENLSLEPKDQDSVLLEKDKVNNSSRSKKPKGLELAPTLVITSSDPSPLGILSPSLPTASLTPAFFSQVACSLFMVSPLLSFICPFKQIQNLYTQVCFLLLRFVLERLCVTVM
The settings on record: protein: recombinant; tags: N-terminal GST; dsDNA, one strand shown. Put shortly: as §1

Another assay concerns the target T9, ETV2 (Homo sapiens, UniProt O00321 1-342).
T9 sequence: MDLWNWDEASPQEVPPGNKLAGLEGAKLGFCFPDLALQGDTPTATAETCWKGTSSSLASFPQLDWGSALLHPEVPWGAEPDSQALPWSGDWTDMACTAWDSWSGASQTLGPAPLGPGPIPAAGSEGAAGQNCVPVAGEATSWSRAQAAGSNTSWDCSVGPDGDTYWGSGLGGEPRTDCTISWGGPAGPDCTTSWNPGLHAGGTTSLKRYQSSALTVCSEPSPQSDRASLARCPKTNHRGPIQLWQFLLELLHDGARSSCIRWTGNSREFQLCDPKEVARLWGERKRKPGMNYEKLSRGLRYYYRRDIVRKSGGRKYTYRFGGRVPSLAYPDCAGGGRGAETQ
As to conditions: protein: recombinant; tags: N-terminal GST; dsDNA, one strand shown. In short, it runs like this:
as §1

The target of a further assay is T10, ELF3 (Homo sapiens, UniProt P78545 1-371).
T10 sequence: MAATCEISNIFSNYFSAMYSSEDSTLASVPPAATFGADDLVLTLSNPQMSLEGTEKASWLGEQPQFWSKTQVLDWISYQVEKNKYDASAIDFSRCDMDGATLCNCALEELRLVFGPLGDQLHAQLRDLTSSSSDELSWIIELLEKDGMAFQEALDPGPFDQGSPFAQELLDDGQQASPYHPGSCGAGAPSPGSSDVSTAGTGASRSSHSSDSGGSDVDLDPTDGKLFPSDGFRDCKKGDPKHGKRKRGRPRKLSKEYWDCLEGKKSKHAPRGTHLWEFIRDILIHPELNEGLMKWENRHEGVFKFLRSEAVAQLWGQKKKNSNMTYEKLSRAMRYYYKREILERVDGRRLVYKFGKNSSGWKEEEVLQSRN
As to conditions: protein: recombinant; tags: N-terminal GST; dsDNA, one strand shown. In short, it runs like this: as §1

In a further assay the target is CRX (Homo sapiens, UniProt O43186 1-299). As to conditions: protein: recombinant; tags: N-terminal GST; dsDNA, one strand shown. In short, it runs like this:
as §1

For another assay, the target named is ETV1 (Homo sapiens, UniProt P50549 1-477). The settings on record: protein: recombinant; tags: N-terminal GST; dsDNA, one strand shown. Put shortly: as §1
ETV1, sequence (P50549 whole entry): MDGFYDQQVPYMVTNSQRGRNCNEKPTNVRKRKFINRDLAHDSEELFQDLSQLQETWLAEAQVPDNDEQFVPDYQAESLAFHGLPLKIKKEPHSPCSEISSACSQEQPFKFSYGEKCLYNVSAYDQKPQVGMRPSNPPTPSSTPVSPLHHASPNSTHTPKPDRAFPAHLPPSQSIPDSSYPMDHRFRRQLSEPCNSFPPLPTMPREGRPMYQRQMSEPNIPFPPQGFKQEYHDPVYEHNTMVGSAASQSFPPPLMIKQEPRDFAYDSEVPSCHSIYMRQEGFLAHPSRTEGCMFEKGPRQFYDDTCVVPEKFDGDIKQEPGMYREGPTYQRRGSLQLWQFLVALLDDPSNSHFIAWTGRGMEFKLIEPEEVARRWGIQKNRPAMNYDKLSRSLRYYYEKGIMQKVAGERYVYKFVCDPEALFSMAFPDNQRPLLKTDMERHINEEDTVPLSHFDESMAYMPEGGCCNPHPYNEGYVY

ELF4, sequence (Q99607 whole entry): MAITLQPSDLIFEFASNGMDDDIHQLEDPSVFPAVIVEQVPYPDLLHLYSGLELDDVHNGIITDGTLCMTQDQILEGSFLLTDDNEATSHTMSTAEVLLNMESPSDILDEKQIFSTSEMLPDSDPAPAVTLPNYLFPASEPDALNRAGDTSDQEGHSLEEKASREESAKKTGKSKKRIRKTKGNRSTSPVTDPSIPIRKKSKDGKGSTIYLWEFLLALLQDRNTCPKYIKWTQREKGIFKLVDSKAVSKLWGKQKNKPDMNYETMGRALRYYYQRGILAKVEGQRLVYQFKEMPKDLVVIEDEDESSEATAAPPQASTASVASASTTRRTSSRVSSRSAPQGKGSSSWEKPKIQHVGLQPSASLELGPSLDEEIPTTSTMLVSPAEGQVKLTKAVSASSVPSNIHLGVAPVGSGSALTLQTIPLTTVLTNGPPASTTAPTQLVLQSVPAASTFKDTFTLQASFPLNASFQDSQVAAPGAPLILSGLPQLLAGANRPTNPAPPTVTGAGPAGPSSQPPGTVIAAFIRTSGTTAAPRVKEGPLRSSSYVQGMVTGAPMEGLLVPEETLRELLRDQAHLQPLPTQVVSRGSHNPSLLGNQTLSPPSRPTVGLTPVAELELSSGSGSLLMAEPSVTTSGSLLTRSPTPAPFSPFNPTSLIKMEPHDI
ETV5, sequence (P41161 whole entry): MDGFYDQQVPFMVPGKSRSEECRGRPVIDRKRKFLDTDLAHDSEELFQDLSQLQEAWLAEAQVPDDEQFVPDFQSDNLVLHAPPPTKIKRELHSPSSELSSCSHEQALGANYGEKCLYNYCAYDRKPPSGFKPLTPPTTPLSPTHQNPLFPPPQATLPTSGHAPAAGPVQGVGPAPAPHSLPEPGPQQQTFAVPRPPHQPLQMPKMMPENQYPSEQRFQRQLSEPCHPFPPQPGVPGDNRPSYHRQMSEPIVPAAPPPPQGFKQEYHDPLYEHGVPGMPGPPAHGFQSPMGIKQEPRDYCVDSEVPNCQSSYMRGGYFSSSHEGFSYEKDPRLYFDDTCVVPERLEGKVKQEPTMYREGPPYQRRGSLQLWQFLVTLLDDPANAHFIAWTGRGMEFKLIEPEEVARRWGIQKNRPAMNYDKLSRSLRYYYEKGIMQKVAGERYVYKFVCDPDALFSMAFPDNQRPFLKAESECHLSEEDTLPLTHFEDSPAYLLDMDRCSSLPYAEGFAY
ELF1, sequence (P32519 whole entry): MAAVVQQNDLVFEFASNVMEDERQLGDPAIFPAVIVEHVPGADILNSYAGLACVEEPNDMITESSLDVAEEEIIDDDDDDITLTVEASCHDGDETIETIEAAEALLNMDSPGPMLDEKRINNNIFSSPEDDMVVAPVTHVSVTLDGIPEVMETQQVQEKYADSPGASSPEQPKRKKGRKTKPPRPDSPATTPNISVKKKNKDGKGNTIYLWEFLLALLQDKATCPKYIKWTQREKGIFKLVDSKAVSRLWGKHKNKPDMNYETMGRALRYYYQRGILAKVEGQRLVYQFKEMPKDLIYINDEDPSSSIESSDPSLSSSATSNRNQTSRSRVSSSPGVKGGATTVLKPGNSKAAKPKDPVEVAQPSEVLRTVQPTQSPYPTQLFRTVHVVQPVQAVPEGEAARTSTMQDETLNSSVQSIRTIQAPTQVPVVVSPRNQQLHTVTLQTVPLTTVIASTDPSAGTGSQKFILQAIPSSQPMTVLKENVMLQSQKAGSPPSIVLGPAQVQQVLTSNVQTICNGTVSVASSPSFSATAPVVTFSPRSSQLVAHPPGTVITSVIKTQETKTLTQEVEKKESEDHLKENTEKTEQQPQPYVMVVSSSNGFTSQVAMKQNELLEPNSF
CRX, sequence (O43186 whole entry): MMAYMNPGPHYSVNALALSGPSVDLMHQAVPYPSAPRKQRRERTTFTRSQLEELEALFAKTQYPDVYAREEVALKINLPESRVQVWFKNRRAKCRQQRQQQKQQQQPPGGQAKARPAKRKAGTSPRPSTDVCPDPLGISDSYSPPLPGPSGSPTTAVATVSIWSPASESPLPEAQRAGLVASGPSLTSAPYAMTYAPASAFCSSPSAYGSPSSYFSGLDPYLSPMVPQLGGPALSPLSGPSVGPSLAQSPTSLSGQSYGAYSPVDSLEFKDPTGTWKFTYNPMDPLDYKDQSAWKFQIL
SPIB, sequence (Q01892 whole entry): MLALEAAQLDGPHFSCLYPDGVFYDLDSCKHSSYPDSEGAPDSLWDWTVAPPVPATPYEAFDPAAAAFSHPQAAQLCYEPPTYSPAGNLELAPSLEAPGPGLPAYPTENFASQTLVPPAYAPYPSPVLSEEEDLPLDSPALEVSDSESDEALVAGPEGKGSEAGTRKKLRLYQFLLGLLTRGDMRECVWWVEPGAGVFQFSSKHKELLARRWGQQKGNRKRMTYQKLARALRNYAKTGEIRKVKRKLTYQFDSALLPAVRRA
HSF1, sequence (Q00613 whole entry): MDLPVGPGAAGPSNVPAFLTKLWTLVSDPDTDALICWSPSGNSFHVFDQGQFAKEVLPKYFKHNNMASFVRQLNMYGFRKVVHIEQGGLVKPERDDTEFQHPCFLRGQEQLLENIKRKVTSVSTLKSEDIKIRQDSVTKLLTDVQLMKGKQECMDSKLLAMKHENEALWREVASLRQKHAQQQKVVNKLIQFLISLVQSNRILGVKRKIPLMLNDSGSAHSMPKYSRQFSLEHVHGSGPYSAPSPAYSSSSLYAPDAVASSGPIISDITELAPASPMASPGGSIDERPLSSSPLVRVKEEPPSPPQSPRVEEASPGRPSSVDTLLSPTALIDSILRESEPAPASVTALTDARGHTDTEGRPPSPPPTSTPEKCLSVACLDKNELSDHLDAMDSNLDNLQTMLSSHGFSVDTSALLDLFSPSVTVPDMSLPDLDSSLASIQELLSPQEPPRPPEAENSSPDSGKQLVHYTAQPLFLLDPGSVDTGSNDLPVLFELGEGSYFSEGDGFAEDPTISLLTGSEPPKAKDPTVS

As to AAAAGA, the binding signal was 1.11 fold enrichment (6-mer frequency, TF over GST control) with FLI1; 1.19 fold enrichment (6-mer frequency, TF over GST control) with ELK1; 1.19 fold enrichment (6-mer frequency, TF over GST control) with GABPA; 1.06 fold enrichment (6-mer frequency, TF over GST control) with ERG; 1.06 fold enrichment (6-mer frequency, TF over GST control) in the assay with ELF1; 1.2 fold enrichment (6-mer frequency, TF over GST control) with EHF. In addition, the binding signal with SPI1 is 1.5 fold enrichment (6-mer frequency, TF over GST control); with SPIB, 1.26 fold enrichment (6-mer frequency, TF over GST control); in the assay with ELK3 it was 1.11 fold enrichment (6-mer frequency, TF over GST control); with FEV, 1.07 fold enrichment (6-mer frequency, TF over GST control); in the assay with ETV5, 1.12 fold enrichment (6-mer frequency, TF over GST control); with HSF1 it was 1.43 fold enrichment (6-mer frequency, TF over GST control). The binding signal was 1.2 fold enrichment (6-mer frequency, TF over GST control) with ELF4; 1.2 fold enrichment (6-mer frequency, TF over GST control) in the assay with ELK4; 1.1 fold enrichment (6-mer frequency, TF over GST control) in the assay with ETV2; 1.17 fold enrichment (6-mer frequency, TF over GST control) with ELF3; 1.28 fold enrichment (6-mer frequency, TF over GST control) with CRX; 1.14 fold enrichment (6-mer frequency, TF over GST control) with ETV1.
